# The campaign covered roughly 1,300 compounds. About 240 (18%) were called active. Inconclusive results (about 8%) are left out. No rule for the calls is given here. These entries were drawn from the full list. Measured potencies and affinities stand elsewhere.
# Experiment: HepG2 cell cytotoxicity, dose response, cytotoxicity control, cherry-picked samples (AID 1159577)
# Conditions: HepG2 cytotoxicity counterscreen, plate reader; series mostly up to 19.5 µM
row,Compound,outcome
1,O=C(Cc1cccnc1)N1CC[C@H]2[C@H](CO)Nc3ccc(C#Cc4cccc(F)c4)cc3[C@H]21,inactive
2,COCC(=O)N1[C@H](CO)[C@@H](c2ccccc2)C12CN(Cc1cc(F)ccc1F)C2,inactive
3,COc1ccccc1-c1ccccc1[C@@H]1[C@@H](C#N)N(C(=O)C2CC2)[C@@H]1CO,inactive
4,COc1ccc2c3c(n(C)c2c1)[C@@H](CO)N(CC1CCCCC1)CC31CCN(C(=O)CN(C)C)CC1,inactive
5,COc1ccc(C#Cc2ccc3c(c2)[C@H]2[C@H](CCN2C(=O)C2CCCC2)[C@@H](CO)N3)cc1,inactive
6,CCCNC(=O)N1[C@@H](C#N)[C@H](c2ccccc2-c2ccccc2F)[C@@H]1CO,inactive
7,COc1ccc(NC(=O)N(C)C[C@@H]2Oc3cc(-c4ccc(C)cc4)ccc3S(=O)(=O)N([C@@H](C)CO)C[C@H]2C)cc1,inactive
8,COc1ccc2c3c(n(C)c2c1)[C@@H](CO)N(C(=O)Nc1ccc(F)cc1)CC31CN(C(=O)c2ccc3c(c2)OCO3)C1,inactive
9,COc1ccc2c3c([nH]c2c1)[C@@H](CO)N(Cc1cc(F)ccc1F)CC31CN(C(=O)CN(C)C)C1,inactive
10,CC(C)(C)[S@@](=O)N1Cc2cc(C(=O)NCCc3ccncc3)nc(-c3cccc(-c4ccccc4)c3)c2[C@H]1CCO,inactive
11,COc1ccc2c3c(n(C)c2c1)[C@@H](CO)N(C(=O)C1CCCC1)CC31CN(C(=O)Nc2cccc(F)c2)C1,inactive
12,CCCC#Cc1ccc([C@H]2[C@@H](CO)N(C(=O)C3CCCCC3)[C@H]2C#N)cc1,inactive
13,COc1cccc(C#Cc2ccc([C@@H]3[C@@H](C#N)N(C(=O)c4ccccn4)[C@H]3CO)cc2)c1,inactive
14,N#C[C@H]1[C@@H](c2ccc(C#CC3CC3)cc2)[C@H](CO)N1S(=O)(=O)c1ccccc1,inactive
15,N#C[C@H]1[C@H](c2ccc(C#CC3CCCCC3)cc2)[C@@H](CO)N1S(=O)(=O)c1ccccc1,inactive
16,CCS(=O)(=O)N1[C@H](CO)[C@H](c2ccc(C#Cc3ccccc3F)cc2)[C@@H]1C#N,inactive
17,N#C[C@H]1[C@@H](c2ccc(C#CC3CCCC3)cc2)[C@@H](CO)N1S(=O)(=O)Cc1ccccc1,inactive
18,COc1ccc(C#Cc2ccc3c(c2)[C@H]2[C@H](CCN2Cc2nccs2)[C@@H](CO)N3)cc1,inactive
19,CCCN1C[C@@H](C)[C@H](OC)CN(C)C(=O)c2ccc(NC(=O)c3ccc4c(c3)OCO4)cc2OC[C@H]1C,inactive
20,CC(C)(O)C#Cc1cccc(-c2nc(C(=O)N[C@@H]3CCN(Cc4ccccc4)C3)cc3c2[C@H](CCO)N(S(=O)C(C)(C)C)C3)c1 (stereo not given in full),inactive
21,CCCC#Cc1cnc2c(c1)C(=O)N([C@@H](C)CO)C[C@H](C)[C@H](CN(C)C(=O)Nc1cccc(F)c1)O2,inactive
22,C[C@H](CO)N1C[C@H](C)[C@H](CN(C)S(=O)(=O)c2ccccc2)Oc2cc(C#Cc3ccncc3)ccc2S1(=O)=O,inactive
23,C[C@@H]1CN([C@@H](C)CO)C(=O)c2cccc(NC(=O)c3cnccn3)c2O[C@@H]1CN(C)Cc1ccc(C(F)(F)F)cc1,inactive

row,Compound,outcome
1,CC(C)(C)S(=O)N1Cc2cc(C(=O)NCc3ccc4c(c3)OCO4)nc(-c3cccc(C#CCC4CCCC4)c3)c2[C@@H]1CCO (stereo not given in full),inactive
2,COc1ccc(-c2ccc([C@@H]3[C@@H](CO)N4C(=O)CN(C(=O)C5CCCC5)C[C@@H]34)cc2)cc1,inactive
3,C[C@@H]1CN([C@@H](C)CO)C(=O)c2cccc(NC(=O)Nc3ccc4c(c3)OCO4)c2O[C@@H]1CN(C)C(=O)Nc1ccc2c(c1)OCO2,inactive
4,O=C(c1cccnc1)N1CC2(C1)[C@@H](c1ccccc1)[C@@H](CO)N2C(=O)CC1CC1,inactive
5,COc1ccc(S(=O)(=O)N2CCC3(CC2)CN(Cc2ccncc2)[C@H](CO)c2[nH]c4cc(OC)ccc4c23)cc1,inactive
6,COc1cccc(-c2ccc3c(c2)[C@H]2[C@H](CCN2C(=O)C2CCCCC2)[C@@H](CO)N3)c1,inactive
7,C[C@@H]1CN([C@@H](C)CO)C(=O)c2cccc(NC(=O)c3nc4ccccc4s3)c2O[C@H]1CN(C)C(=O)NC1CCCCC1,inactive
8,N#C[C@@H]1[C@H](c2ccc(-c3cccc(F)c3)cc2)[C@@H](CO)N1C(=O)NC1CCCC1,inactive
9,OC[C@H]1[C@@H](c2ccc(-c3cccnc3)cc2)[C@@H]2CN(CC3CC3)CCCCN12,inactive
10,N#C[C@@H]1[C@H](c2ccc(-c3cccc(F)c3)cc2)[C@H](CO)N1C(=O)NC1CCCC1,inactive
11,OC[C@H]1[C@@H](c2ccc(-c3cccnc3)cc2)[C@H]2CN(CC3CC3)CCCCN21,inactive
12,OC[C@@H]1Nc2ccc(C3=CCCCC3)cc2[C@@H]2[C@H]1CCN2Cc1nccs1,inactive
13,C[C@H]1CN([C@@H](C)CO)C(=O)c2c(c3ccccc3n2C)-c2ccccc2CO[C@@H]1CN(C)Cc1ccc(Oc2ccccc2)cc1,inactive
14,C[C@@H]1CN([C@@H](C)CO)C(=O)c2c(c3ccccc3n2C)-c2ccccc2CO[C@@H]1CN(C)Cc1ccc(Oc2ccccc2)cc1,inactive
15,C[C@@H]1CN([C@@H](C)CO)C(=O)c2c(c3ccccc3n2C)-c2ccccc2CO[C@H]1CN(C)Cc1ccc(Cl)c(Cl)c1,inactive
16,C[C@@H]1CN([C@@H](C)CO)C(=O)c2c(c3ccccc3n2C)-c2ccccc2CO[C@@H]1CN(C)C(=O)c1cc(Cl)cc(Cl)c1,inactive
17,C[C@@H]1CN([C@H](C)CO)S(=O)(=O)c2ccc(-c3cccc(C(=O)N(C)C)c3)cc2O[C@H]1CN(C)Cc1ccc2c(c1)OCO2,inactive
18,COCC#Cc1ccc(CC[C@H]2O[C@H]3CC[C@H](CO)O[C@H]3C[C@@H]2n2cc(C3CC3)nn2)cc1,inactive
19,COc1cccc(NC(=O)N2CC(=O)N3[C@H](CO)[C@@H](c4ccc(C#CCC5CCCC5)cc4)[C@H]3C2)c1,inactive
20,COc1ccc2c3c(n(C)c2c1)[C@H](CO)N(C(=O)Nc1ccc(F)cc1)CC31CCN(Cc2cccnc2)CC1,inactive
21,Cc1ccc(-c2ccc([C@H]3[C@@H](CO)N4C(=O)CN(C(=O)Nc5cccc(F)c5)C[C@H]34)cc2)cc1,inactive
22,COc1cccc(C#Cc2ccc([C@H]3[C@@H](CO)N4C(=O)CN(C(=O)Cc5ccccc5)C[C@H]34)cc2)c1,inactive

# — PubChem BioAssay AID1159577 (Broad Institute, 2015)
